Holding throughout (assay): NCI-60 one-dose screen, 48 h (100 = growth as untreated, 0 = no growth, -100 = all killed)
Common to all, as to conditions: 10 µM unless noted

Assay [1] has as its system SK-MEL-2 melanoma.
Assay [2] has as its system EKVX NSCLC.
Assay [3] relates to SN12C renal.
The subject of assay [4] is UO-31 renal.
Assay [5] deals with TK-10 renal.
The subject of assay [6] is ACHN renal.
For assay [7], the system named is CAKI-1 renal.
Assay [8] concerns A498 renal.
In assay [9] the test system is CCRF-CEM leukemia.
For assay [10], the system named is MOLT-4 leukemia.
Assay [11] relates to RPMI-8226 leukemia.
Assay [12] deals with OVCAR-8 ovarian.
Assay [13] deals with OVCAR-5 ovarian.
Assay [14] concerns OVCAR-4 ovarian.
Assay [15] has as its system SK-OV-3 ovarian.
In assay [16] the test system is IGROV1 ovarian.
In assay [17] the test system is OVCAR-3 ovarian.
In assay [18] the test system is HS 578T breast.
Assay [19] deals with NCI/ADR-RES ovarian.

The panel holds about 83,000 compounds, 20% with a hit somewhere; the sample as a whole holds those more often.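 How to read the values: 0–100, growth inhibition (40 = 60% inhibited); 0, no net growth; -100 to 0, cell death (-40 = 40% of starting cells died; -100 = all dead).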 A number with no mark means an inactive call. Activity calls are given as the source filed them. How the source made its calls: active means growth percent below 10; inactive means the rest.

As to `Cc1cc(NS(=O)(=O)c2ccc(-c3cnc(C4CC4)o3)cc2)ccc1Cl`, the growth was 45.3% in [1]; 28.5% in assay [2]; 48.4% in assay [3]; 46.5% in assay [4]; 54.3% in assay [5]; 40.4% in assay [6]. Moreover, the growth was 34.7% in assay [7]; -17.8% (active) in assay [8]; 14.4% in assay [9]; 17.8% in assay [10]; 24.8% in assay [11]; 12.9% in [12]. Further, the growth in [13] is 22%; in [14], 44.7%; in [15] it was 32.4%; in assay [16], 27.7%; in assay [17], -20.9% (active); in assay [18], 11.9%. In addition, the growth in [19] is 0.314% (active).
In the case of `CC1=CC(=NN=c2cc(C)n([O-])c(C)c2)C=C(C)[N+]1=O`, the growth in assay [1] is 84.7%; in assay [2] it was 110%; in assay [3], 92.1%; in assay [4] it was 85.7%; in [5], 85.8%; in assay [6] it was 110%. Moreover, the growth in [7] was 98.2%; in [8] it was 124%; in assay [9] it was 91.7%; in [10] it was 81.7%; in assay [11], 67.4%; in assay [12], 86.2%. The growth in [13] is 110%; in [14], 78%; in assay [15], 111%; in [16], 89.2%; in assay [17] it was 110%; in [18], 98.8%. For the same molecule, the growth in assay [19] was 111%.
On to `COc1cc(CNc2oc(-c3ccccc3)c(-c3ccccc3)c2C#N)cc(CN2CCN(C)CC2)c1O`, for which the growth was 82.4% in assay [1]; 65.6% in assay [2]; 77.4% in assay [3]; 51.5% in assay [4]; 91.9% in [5]; 65.7% in assay [6]. In addition, the growth in assay [7] is 66%; in assay [8], -7.97% (active); in assay [9], 45.6%; in [10] it was -13.7% (active); in [11] it was 2.73% (active); in assay [12], 94.5%. For the same molecule, the growth in assay [13] is 63.8%; in assay [14], 55%; in assay [15], 95.9%; in assay [16], 71.2%; in assay [17], 80.2%; in [18], 70.5%. In addition, the growth in [19] was 75.3%.
For the molecule `C=CC(=O)Nc1cccc(-c2nc(SC)nc(NCCN3CCOCC3)c2C#N)c1`, the growth in assay [1] is 82.6%; in [2], 86.5%; in [3] it was 81.2%; in assay [4], 61.4%; in [5], 134%; in assay [6], 80.8%. Moreover, the growth in [7] is 86.2%; in [8], 78.3%; in assay [9], 95.6%; in assay [10] it was 75.9%; in [11] it was 81.4%; in assay [12], 83.1%. Further, the growth in assay [13] was 107%; in [14] it was 90.6%; in assay [15] it was 108%; in [16] it was 90.4%; in assay [17] it was 97.8%; in [18], 82.6%. Further, in [19], the growth was 95%.
For `CSc1nc(NCCN2CCOCC2)c(C#N)c(-c2cccc([N+](=O)[O-])c2)n1`, the growth is 109% in assay [1]; 87.3% in assay [2]; 95.7% in assay [3]; 82.5% in [4]; 135% in assay [5]; 93.7% in [6]. Further, the growth is 86.4% in [7]; 55.7% in assay [8]; 102% in [9]; 98% in assay [10]; 100% in assay [11]; 97.4% in [12]. For the same molecule, the growth is 96.2% in assay [13]; 87.3% in assay [14]; 97.8% in assay [15]; 94.9% in assay [16]; 109% in assay [17]; 97.9% in [18]. Moreover, the growth in [19] is 95.7%.
Regarding `COc1ccc(CCNc2nc(SC)nc(-c3cccc([N+](=O)[O-])c3)c2C#N)cc1OC`, the growth is 98.6% in assay [1]; 80.5% in assay [2]; 84% in assay [3]; 84.8% in [4]; 112% in assay [5]; 72% in assay [6]. In addition, the growth in assay [7] is 78%; in [8] it was 94.8%; in assay [9], 98.7%; in assay [10], 95%; in [11] it was 82.6%; in assay [12], 61.6%. The growth in [13] is 87.5%; in assay [14] it was 5.9% (active); in assay [15] it was 72.7%; in assay [16], 95.4%; in assay [17], 102%; in [18], 68.3%. Besides, the growth in assay [19] is 68.4%.
Take `CCOC(=O)C(C)(C#N)C1C=CCCC1` (configuration not stated): the growth in assay [1] was 96.5%; in assay [2] it was 96.7%; in [3], 95%; in [4] it was 84%; in assay [5], 83.2%; in assay [6], 92.3%. Further, the growth in assay [7] was 75.1%; in assay [8], 63.2%; in [9] it was 84.6%; in assay [10] it was 98%; in assay [11] it was 92.9%; in assay [12], 98.8%. Also, the growth in assay [13] was 68.2%; in assay [14] it was 91.5%; in assay [15], 95.1%; in assay [16] it was 94.8%; in assay [17], 90.6%; in assay [18] it was 84.1%. In addition, the growth in assay [19] is 91.9%.
With `COc1cccc(-c2nc3sccn3c2-c2ccnc(NCCCNS(=O)(=O)c3cccc(F)c3)c2)c1`, the growth in [1] was 7.47% (active); in assay [2] it was 31%; in [3], 28.5%; in assay [4], 11.4%; in [5] it was 61.1%; in assay [6] it was 20.7%. For the same molecule, the growth in assay [7] was 19.7%; in assay [8] it was 64.4%; in assay [9] it was 9.96% (active); in assay [10], 3.29% (active); in [11], -19.9% (active); in [12], 14.4%. Further, the growth was 59.4% in [13]; 20.2% in assay [14]; 54.3% in [15]; 27.7% in assay [16]; 39.6% in [17]; 57.7% in assay [18]. In addition, the growth in assay [19] is 4.88% (active).

Values taken from PubChem BioAssay (NCI).
